Test results published in the supplement of paper PMC3334620.
In all, about 33,000 sequences were measured (“E-score (-0.5 to 0.5)”: median about -0.013, highest 2% from about 0.3 on). For the sample, the highest values were picked, then their nearest neighbours and some sequences at random.

Each sequence was assayed against T1, Msn1 (UniProt P22148) (assay: PBM E-score (8-mer binding enrichment) (E-score (-0.5 to 0.5)); higher = stronger / more preferred TF binding). Details: protein concentration: 200 nM; construct: GST-full length.
T1 sequence: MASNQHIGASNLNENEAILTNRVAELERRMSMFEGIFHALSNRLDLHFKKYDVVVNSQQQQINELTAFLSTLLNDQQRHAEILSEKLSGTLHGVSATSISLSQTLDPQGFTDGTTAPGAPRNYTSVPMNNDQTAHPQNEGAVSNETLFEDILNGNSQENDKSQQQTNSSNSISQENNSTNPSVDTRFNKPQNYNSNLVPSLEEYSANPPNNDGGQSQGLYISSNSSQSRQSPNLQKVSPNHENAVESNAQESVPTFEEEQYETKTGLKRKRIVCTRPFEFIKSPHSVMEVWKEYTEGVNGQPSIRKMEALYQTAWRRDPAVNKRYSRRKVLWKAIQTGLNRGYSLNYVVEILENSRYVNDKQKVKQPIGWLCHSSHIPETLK
Method: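 Universal 'all 10-mer' protein binding microarrays (Agilent AMADID 015681) probed with GST-tagged S. cerevisiae TFs (full-length or DBD) made by in vitro transcription/translation (PURExpress), about 100-200 nM. Bound TF was detected with fluorescent anti-GST. Each ungapped 8-mer (which stands for itself and its reverse complement) is scored by the PBM enrichment score (E-score), a modified Wilcoxon-Mann-Whitney statistic from -0.5 to +0.5, computed with the Universal PBM Analysis Suite. Scale: above 0.35 generally sequence-specific binding.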

Sequence | PBM E-score
AACACATG | 0.07
ACGGGCAG | -0.0886
GTAGACAA | 0.309
AGAACTGA | 0.0524
GATCCGGA | 0.0679
CCAATGAC | -0.00959
TATGGAAA | 0.071
TATAAAAA | 0.318
ATGTACAT | 0.324
GAGAGACA | 0.246
CCATATTA | 0.21
ACAACCCA | 0.0013
AGTTCGCC | 0.00171
CTTGTCGC | 0.166
AGAGTCCG | 0.0522
CTAGTGGA | -0.211
AAATGAAA | 0.305
CCGGTACA | 0.319
GACAAACA | 0.456
GTGACACA | 0.286
GCAAATGC | -0.113
ACATGTTG | 0.235
AAGTACAG | 0.0535
TAACAACA | 0.0839
AACATTAA | 0.158

Sequence | PBM E-score
AATTAGTG | 0.33
GTATGGAC | 0.335
CTTAGGAC | 0.269
GAACTGAA | -0.00121
GATTCACC | -0.145
ATACATAC | -0.0367
AGTCTTGC | -0.0197
CGACCGCG | -0.0918
ACTGTCTC | -0.00421
ATTCCTCG | 0.0159
CTTTAATA | 0.193
TACAAGAA | 0.169
TGTCCCAA | 0.463
ATCCGGGA | -0.0993
ACGGGAGG | -0.268
AGTACATG | 0.266
AGCGAAAG | 0.00846
CGACATGC | 0.218
CGGCCGAC | 0.194
CTGGCGTA | -0.252
ACGTCCCG | 0.0295
AAACTCTC | -0.0224
CTGCCCTC | -0.329
CATCTCGA | 0.149
ACTTGTGC | -0.14

Sequence | PBM E-score
GTAGGACA | 0.479
AATAGACA | 0.259
GAAATTCA | 0.103
ATGACATA | 0.417
AAGTACGG | 0.0556
AACTAATA | 0.326
CGCCAATC | -0.0945
AATATTGG | -0.0454
GCTGGAAA | -0.0496
AACCTTCT | -0.205
CCGTGAGG | -0.283
CCATTTGA | -0.0557
ACAAATCA | 0.266
ACATGTTC | 0.147
ATCCTAGA | -0.0654
ATAGCGGG | -0.192
GGTCCAAA | -0.0431
GAATGTCA | 0.373
GGTTTGTA | 0.0228
GCATGCCC | 0.101
ATGTCCCA | 0.485
CGCTACCG | 0.00385
AAGACAGT | 0.0956
TAAAGATA | 0.0041
CTGTCTTA | 0.181

Sequence | PBM E-score
ATTTTGTC | 0.468
GCGGACAA | 0.44
AAAAATGT | 0.335
ATTTGCAA | 0.103
TACAGGAA | 0.0582
TCCATCCA | -0.00245
AAATGTCA | 0.456
AGTCCGGA | 0.267
GGACACAA | 0.462
CCCTCTAC | -0.204
CCACAATA | -0.105
ACATGTCC | 0.48
ATGACACC | 0.0663
CGAATGAC | 0.258
CGCATTTA | 0.193
CAAAAAGA | 0.0247
TACATGTA | 0.247
CCATTTTC | 0.136
TATTGAGA | 0.208
CCATGAAG | 0.0685
CAGTGTCA | -0.105
CCCGTAAG | -0.117
ATGTCAAA | 0.323
AGGACAGA | 0.437
CTGACAAC | 0.108

Sequence | PBM E-score
TTGTACAA | 0.337
AGGGCCTC | -0.236
ATATTCCC | 0.0634
CGAAGCAC | 0.0622
AGCATGTG | -0.0619
AGAGTATG | -0.143
ACCAGCCG | -0.0866
ACCTCGAG | -0.0305
TGGCCCCA | -0.338
CTATGACC | -0.0237
AATATGTC | 0.478
CACCAGAC | 0.00954
TAGGAACA | 0.0697
TATGTCGA | 0.289
AGGACGAT | -0.0393
GACATGCC | 0.337
TAGACATA | 0.41
CGCTATAC | -0.194
AGCTTAAT | -0.00074
ATTGTCCG | 0.468
CCGAGACC | -0.0572
AGTTGTGA | 0.137
AAGTACAA | 0.306
AGCCACTA | -0.0424
TACATGAA | 0.117

Sequence | PBM E-score
CAGGTGGA | -0.193
CGTCCCAA | 0.218
GGTGAGAC | 0.0221
GATTGGAC | 0.109
GAGCCCTC | -0.318
CGTGGGAA | -0.0248
ACTTTGTA | 0.129
CCGGGACG | -0.0555
ATTTAGAG | 0.0544
CGGCAGCC | -0.118
AGTAACGC | -0.119
ACCCGCGC | 0.0994
GGGACCCA | -0.139
ATGTACTA | 0.233
ACGGGACA | 0.384
AGACAAAT | 0.482
TGGTCTAA | -0.0904
TAGGGAGA | -0.215
GGTTAGAC | 0.076
CGTGGCAC | 0.0166
CATTACGG | 0.0771
ATTTGTCG | 0.451
CCTGTCCC | 0.282
ACGACCTA | -0.0056
AACATTTA | 0.252

Sequence | PBM E-score
GGTGGTAC | -0.152
GGGACAAC | 0.375
CGGGACTC | 0.0112
GCCCTGCC | -0.296
AGACTTTA | 0.0848
ACTGAAGC | -0.0558
ATTGTCTC | 0.378
TACGACAA | 0.352
TGTCGCAA | 0.324
CATAGACG | 0.194
ATTAGTCG | 0.16
ACCTCAGA | -0.147
TAGGGTGA | -0.1
GTACATAA | 0.306
GCTTTCCC | 0.00071
ACGAGGAT | -0.178
CGCAGACG | 0.0312
AGGACCAG | -0.141
AAATATGT | 0.37
CGACAACA | 0.204
ATCTTGTC | 0.246
ATAGTTTG | 0.274
TCACCCCA | 0.108
ATCTTGCA | 0.0688
